{"source": "ChEMBL document CHEMBL3988442", "about": "“University of Dundee, Small-Polar-MMV Screening Library” (2021)", "note": "The whole screen tested about 48,000 compounds, of which about 13,000 (27%) showed an effect of 50% or more. This is one part of the list.", "data": [{"system": "Wolbachia pipientis", "assay": "Anti-Wolbachia Cell-Based Screen", "assay_type": "functional", "set-up": "scale not given: in the data most compounds retested in dose-response had high values", "details": "5 µM", "units": {"Percent Effect": "%"}, "values": [{"smiles": "COc1ccc(OCc2cc(C(=O)N3CCC(O)CC3)n[nH]2)c(Cl)c1", "Percent Effect": 8.523}, {"smiles": "CC[C@@H](CO)Nc1nccc(-c2cnc3sc(C)cn3c2=O)n1", "Percent Effect": 82.9}, {"smiles": "O=C(O)C(F)(F)F.O=C(O)C(F)(F)F.c1cncc(-c2ccc3c(c2)CCC32CCN(Cc3nccs3)CC2)c1", "Percent Effect": 11.05}, {"smiles": "COCCOc1ccc(NC(=O)C2CC(=O)N(C(C)C)C2)cn1", "note": "(stereo unspecified)", "Percent Effect": 102.1}, {"smiles": "CC(C)(C)N1CC(C(=O)N2CCN(CCn3cncn3)CC2)CC1=O", "note": "(stereo unspecified)", "Percent Effect": -32.16}, {"smiles": "O=C(c1cccc(Cl)c1)C1CCCN(c2nnc(C3CCC3)o2)C1", "note": "(stereo unspecified)", "Percent Effect": -5.901}, {"smiles": "CCSc1ncc(CN(Cc2cnn(C)c2)CC(C)C)cn1", "Percent Effect": -10.44}, {"smiles": "Cc1cccc(CNC2CC(=O)N(Cc3cccc(F)c3)C2)c1", "note": "(stereo unspecified)", "Percent Effect": 24.38}, {"smiles": "Cl.c1cnc(Nc2cc(CCC3CCCNC3)ccn2)cn1", "note": "(stereo unspecified)", "Percent Effect": 75.77}, {"smiles": "Cc1ccsc1CN(CCCN(C)C)Cc1ccccn1", "Percent Effect": 97.01}, {"smiles": "CCC(CNC(=O)CNC(C)=O)Oc1cccc(F)c1", "note": "(stereo unspecified)", "Percent Effect": -13.27}, {"smiles": "Cn1ccnc1CN1CCN(CC(O)c2ccc(F)c(F)c2)CC1", "note": "(stereo unspecified)", "Percent Effect": -1.464}, {"smiles": "CCCNC(=O)CN1CCC(NCc2c(C)nn(C)c2OC)CC1", "Percent Effect": -12.27}, {"smiles": "CN(C)CCn1c2c(ccc1=O)CC(NC(=O)c1ccsc1)CC2.O=C(O)C(F)(F)F", "note": "(stereo unspecified)", "Percent Effect": 112.1}, {"smiles": "COCCNC(=O)CCNc1ccc(Cl)cn1", "Percent Effect": -1.356}, {"smiles": "O=C(C1CCCO1)N1CCC2(CC1)COCCN2CC1CC1", "note": "(stereo unspecified)", "Percent Effect": 91.17}, {"smiles": "CC(NC(=O)Cn1cc(-c2ccccc2)cn1)C1CC1", "note": "(stereo unspecified)", "Percent Effect": 82.35}, {"smiles": "CNC(=O)CS(=O)(=O)C1CCN(S(=O)(=O)c2ccccc2Br)CC1", "Percent Effect": 9.932}, {"smiles": "O=C(O)c1ccnc(-c2ccnc(NCCc3nc4c(s3)CCC4)n2)c1", "Percent Effect": -20.67}, {"smiles": "COc1cccc(OCCc2cncc(C(N)=O)c2)c1", "Percent Effect": -19.41}, {"smiles": "O=C(c1cncs1)N1CCOCC(Cc2ccccn2)C1", "note": "(stereo unspecified)", "Percent Effect": 121.8}, {"smiles": "Cc1ncc(CN(C)Cn2nc(-c3ccccc3)oc2=O)s1", "Percent Effect": 56.71}, {"smiles": "CCc1ccc(CN2CCN(CCOC)[C@@H]3CS(=O)(=O)C[C@@H]32)cc1", "Percent Effect": -8.66}, {"smiles": "CCC(C)(C)NC(=O)c1scnc1Cl", "Percent Effect": 6.107}, {"smiles": "CC(Cc1cn(CCc2n[nH]c(=O)[nH]2)nn1)c1ccccc1", "note": "(stereo unspecified)", "Percent Effect": 124.9}, {"smiles": "Cc1ccn(CC(=O)NCCCOc2ccccc2F)c(=O)c1", "Percent Effect": 116.2}, {"smiles": "CCCS(=O)(=O)C(C)C(=O)Nc1ccc2oc(C3CC3)nc2c1", "note": "(stereo unspecified)", "Percent Effect": 3.211}, {"smiles": "CC(C)N(C)C(=O)CSCc1ccc(S(=O)(=O)N(C)C)o1", "Percent Effect": -4.323}, {"smiles": "COc1ncccc1C(Cc1ccsc1)NC(=O)Cn1cccnc1=O", "note": "(stereo unspecified)", "Percent Effect": 115.2}, {"smiles": "c1cc(C2CCCN2CC2CCCCC2)n[nH]1", "note": "(stereo unspecified)", "Percent Effect": 159.6}, {"smiles": "CS(=O)(=O)N1CCOCC12CCN(Cc1ccc(F)cc1)CC2.O=C(O)C(F)(F)F", "Percent Effect": 90.38}, {"smiles": "Cc1cnn(CC2CCN(CC(O)c3ccccc3)CC2)c1", "note": "(stereo unspecified)", "Percent Effect": 3.63}, {"smiles": "Cc1nn(CC(=O)O)c2nccc(-c3ccc(F)cc3)c12", "Percent Effect": 132.8}, {"smiles": "O=S1(=O)CCCN1Cc1coc(-c2cccs2)n1", "Percent Effect": 4.552}, {"smiles": "CS(=O)(=O)N1CCC(n2nnn(-c3ccccc3)c2=O)CC1", "Percent Effect": 113.8}, {"smiles": "O=C(C1CC(F)(F)C1)N1C[C@@H]2CN(CC3CC3)CCO[C@@H]2C1.O=C(O)C(F)(F)F", "Percent Effect": 110.9}, {"smiles": "CC(C)N1CCCC2(CCN(Cc3nncn3C(C)C)C2)C1=O", "note": "(stereo unspecified)", "Percent Effect": 92.74}, {"smiles": "O=C(O)C(F)(F)F.O=C(c1cnccn1)N1CCN2C[C@H](OCc3ccccc3F)C[C@H]2C1", "Percent Effect": 4.203}, {"smiles": "O=C(CC1CC1)N1CC[C@@H]2[C@H](CC1)N(Cc1cccnc1)CCS2(=O)=O.O=C(O)C(F)(F)F.O=C(O)C(F)(F)F", "Percent Effect": 93.65}, {"smiles": "CC(C)(C)C(=O)NCCn1ccc(-c2ccncc2)n1", "Percent Effect": -1.821}, {"smiles": "CN(C)CCN1C[C@@H]2CN(C(=O)C3CC=CC3)C[C@@H]2C1=O", "Percent Effect": -2.917}, {"smiles": "CCCOCC(=O)N1CCCC(c2nnc(CN3CCCCC3)n2C)C1", "note": "(stereo unspecified)", "Percent Effect": -4.962}, {"smiles": "Cc1ccc(-c2nc(CN3CCc4nn(C)c(=O)cc4C3)co2)cc1", "Percent Effect": -7.957}, {"smiles": "O=c1ccc(-c2cccs2)nn1CN1CCN(Cc2ccccc2)CC1", "Percent Effect": 10.59}, {"smiles": "Cc1nc(CN)cc(N2CCC(O)(c3ccc(Cl)cc3)CC2)n1", "Percent Effect": -14.21}, {"smiles": "CCS(=O)(=O)c1ccc2oc([C@H]3CCN(Cc4cccnc4)C3)nc2c1", "Percent Effect": -5.049}, {"smiles": "O=C(CO)N1C[C@H]2CC[C@@H]1CN(C1Cc3ccccc3C1)C2", "Percent Effect": -7.791}, {"smiles": "Cc1nc(-c2ccccc2)sc1C(=O)NCCNc1ncccn1", "Percent Effect": 2.127}, {"smiles": "CCOc1cccc(CNC(=O)C(C)(C)C#N)c1OC(F)F", "Percent Effect": -15.69}, {"smiles": "COc1ncc(-c2cc(NCCN(C)C)nc3[nH]ccc23)c(OC)n1", "Percent Effect": -3.716}, {"smiles": "O=C(c1cc(Cl)c(Br)[nH]1)N1CCN(Cc2ccco2)CC1", "Percent Effect": 4.507}, {"smiles": "CCc1ncnc2c1CCN(Cc1ccc(OC)cc1)CC2.O=C(O)C(F)(F)F", "Percent Effect": -14.19}, {"smiles": "CN(C)CC(=O)N1CCC2(CC1)Cc1ccccc1CN(C)C2=O.O=C(O)C(F)(F)F", "Percent Effect": 100.6}, {"smiles": "OC1(CN2CCCC2)CCCN(Cc2cnc(-c3ccco3)nc2)C1", "note": "(stereo unspecified)", "Percent Effect": -19.31}, {"smiles": "Cc1cc(CNc2ccnn2CC(C)C)ccc1-n1cncn1", "Percent Effect": -23.25}, {"smiles": "Cn1cc(CN2CCCC3(CCN(C(=O)c4cnccn4)C3)C2)cn1.O=C(O)C(F)(F)F.O=C(O)C(F)(F)F", "note": "(stereo unspecified)", "Percent Effect": -36.61}, {"smiles": "CC(C)=CCN(C)C1CCCN(Cc2noc(C)n2)C1", "note": "(stereo unspecified)", "Percent Effect": 0.8027}, {"smiles": "COc1ccccc1[C@@H]1CN(Cc2c(C)noc2C)C[C@H]1C(=O)O", "Percent Effect": -13.6}, {"smiles": "CCc1nnsc1C(=O)N1CCOC(c2nc(C)n[nH]2)C1", "note": "(stereo unspecified)", "Percent Effect": 12.72}, {"smiles": "Cc1nc(C2CCCN(C(=O)c3cccc4c3OCO4)C2)no1", "note": "(stereo unspecified)", "Percent Effect": 12.92}, {"smiles": "Cc1cccc(CS(=O)(=O)c2nnc([C@@H](N)Cc3ccccc3)o2)c1.Cl", "Percent Effect": 119.9}, {"smiles": "Cc1cccc(-c2ccc(C(=O)NCC3CCOC3)c(=O)[nH]2)c1", "note": "(stereo unspecified)", "Percent Effect": 2.342}, {"smiles": "COc1ccc(Cn2c(C3CCNCC3)cc3cccnc32)cc1.Cl", "Percent Effect": 109.4}, {"smiles": "CSCCCNC(=O)C1CCC(=O)N(C2CCCC2)C1", "note": "(stereo unspecified)", "Percent Effect": -0.8236}, {"smiles": "CCOCc1nc2c(c(NCCNC(C)=O)n1)CCN(C(C)=O)CC2", "Percent Effect": 14.8}, {"smiles": "COc1cccc(CNC(=O)CC2CSc3ncc(C)c(=O)n32)c1", "note": "(stereo unspecified)", "Percent Effect": 19.59}, {"smiles": "CCOc1ccc2cc(C(=O)N3CCn4c(CC)nnc4C3)[nH]c2c1", "Percent Effect": 104.5}, {"smiles": "COc1ccc(C(C)NCc2nnc(C)s2)cc1F", "note": "(stereo unspecified)", "Percent Effect": -18.95}, {"smiles": "CN(C)CCNC(=O)CC1CCN(c2cccnn2)CC1", "Percent Effect": 87.97}, {"smiles": "Cc1cc(NCc2cc3n(n2)CCCN(C(=O)N(C)C)C3)ncn1", "Percent Effect": -7.228}, {"smiles": "Cc1n[nH]c(=O)c2c(NC(=O)CN3CCCC(C(F)(F)F)C3)oc(C)c12", "note": "(stereo unspecified)", "Percent Effect": 17.73}, {"smiles": "c1ccc2c(Cc3nnc([C@H]4CCN(C5CCCCC5)C4)o3)c[nH]c2c1", "Percent Effect": 3.447}, {"smiles": "Cc1nnc2sc(-c3cc(C(C)C)n[nH]3)nn12", "Percent Effect": -19.82}, {"smiles": "Cc1cnn(CC2CCCCN2Cc2cc(C)on2)c1", "note": "(stereo unspecified)", "Percent Effect": 27.16}, {"smiles": "O=C(NCCc1cc(=O)[nH]cn1)c1[nH]nc2c1CCCC2", "Percent Effect": -3.827}, {"smiles": "COc1ccc(CN(C(=O)CCC(C)C)c2cnn(C)c2)c(OC)c1", "Percent Effect": -10.12}, {"smiles": "CN(C)CC1(O)CCCN(C(=O)Cn2ccc3ccccc32)CC1", "note": "(stereo unspecified)", "Percent Effect": -35.57}, {"smiles": "Cc1cccc(CN2CCC(NCC3CNc4cc(C)nn4C3)CC2)c1", "note": "(stereo unspecified)", "Percent Effect": 17.46}, {"smiles": "N#Cc1cc(S(N)(=O)=O)ccc1NC1CCc2ccc(F)cc21", "note": "(stereo unspecified)", "Percent Effect": -1.199}, {"smiles": "O=C(CCC1CCCN(S(=O)(=O)C2CC2)C1)Nc1ccc(Cl)cc1", "note": "(stereo unspecified)", "Percent Effect": 0.5143}, {"smiles": "CCN1CCC(CC(=O)N2CCCCC2CCn2cccn2)CC1", "note": "(stereo unspecified)", "Percent Effect": 1.727}, {"smiles": "Fc1ccc(CN2CCc3ncnc(C4CCOC4)c3CC2)cc1.O=C(O)C(F)(F)F", "note": "(stereo unspecified)", "Percent Effect": -4.98}, {"smiles": "CCn1c(N)nc2cc(C(=O)NCc3ccccc3Cl)cnc21", "Percent Effect": -4.176}, {"smiles": "CC(=O)N1CCO[C@@H]2CN(C(=O)NCc3cccnc3)CC[C@@H]2C1.O=C(O)C(F)(F)F", "Percent Effect": -5.554}, {"smiles": "c1ccc(-c2nc(CNC3CCCN(c4cccnn4)C3)no2)cc1", "note": "(stereo unspecified)", "Percent Effect": -14.96}, {"smiles": "CNS(=O)(=O)c1ccc(CNC(=O)c2cccc(C)n2)cc1", "Percent Effect": 84.72}, {"smiles": "O=C(NCc1cccnc1-n1cncn1)c1cc(Cl)ccn1", "Percent Effect": 106.2}, {"smiles": "N#Cc1c(Cl)nsc1NCCCN1C(=O)COc2ccccc21", "Percent Effect": -8.12}, {"smiles": "CC(=O)NCC1CCN(C(=O)NCCc2ccc3c(c2)OCO3)CC1", "Percent Effect": -2.588}, {"smiles": "Cc1nc(N2CCC3(CCOC3)C2)c2cc[nH]c2n1", "note": "(stereo unspecified)", "Percent Effect": 96.01}, {"smiles": "Cc1ccc(N2C[C@H]3OCC[C@H]3[C@H](C(=O)NC3CCC3)C2)nn1", "Percent Effect": -15.47}, {"smiles": "O=C(CCCc1cccs1)N1CCC(N2CCNC2=O)CC1", "Percent Effect": 94.13}, {"smiles": "NC(=O)NC(=O)CCN1C(=O)CC(Cc2ccc(F)cc2)C1=O", "note": "(stereo unspecified)", "Percent Effect": 2.732}, {"smiles": "CCn1cc(CN2CCCN(C(=O)C3(C#N)CCCCC3)CC2)cn1", "Percent Effect": -13.94}, {"smiles": "Cc1cc(C)n(CC2CCCCN2Cc2cscn2)n1", "note": "(stereo unspecified)", "Percent Effect": 2.934}, {"smiles": "c1cnc(NCc2n[nH]c3c2CCN(Cc2ccncc2)C3)nc1", "Percent Effect": -7.099}, {"smiles": "CS(=O)(=O)NCc1cn2c(n1)CN(Cc1ccoc1)CC2.O=C(O)C(F)(F)F", "Percent Effect": 2.843}, {"smiles": "O=C(c1ccno1)N1CC2(CCC(C(=O)N3CCCC3)O2)C1", "note": "(stereo unspecified)", "Percent Effect": 1.973}, {"smiles": "CCc1cnc(CN2CCCC(c3cc(C)[nH]n3)C2)o1", "note": "(stereo unspecified)", "Percent Effect": -1.395}, {"smiles": "O=C(O)C(F)(F)F.O=S(=O)(c1cccs1)N1CCCn2nnc(CN3CCCCC3)c2C1", "Percent Effect": -14.53}, {"smiles": "CN(CC1(CO)CCCC1)[C@@H]1c2ccccc2C2(CCNCC2)[C@H]1O", "Percent Effect": 6.987}]}]}
